PubChem BioAssay (NCI)
The panel holds about 79,000 compounds, 15% with a hit somewhere; the sample as a whole holds those more often. Values without a mark were called inactive. Activity calls are given as the source filed them. Cut-off read from the data, not from the text of the source: active = growth inhibition above about 70%; inactive = the rest.

Tests used:
[1] = NCI Yeast Anticancer Drug Screen. Data for the rad50 strain (AID 155);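 note: 0% = growth of vehicle-only cultures of the same strain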; conditions: S. cerevisiae rad50 strain growth inhibition; at 50.0 µM; hits give high values
In short: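 Compounds were tested on a yeast strain with an engineered DNA damage repair alteration; the reported value is growth inhibition normalised to vehicle treatment.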

[2] = NCI Yeast Anticancer Drug Screen. Data for the mec2-1 strain (AID 157); conditions: S. cerevisiae mec2-1 strain, at 50.0 µM, hits give high values
In short: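 mec2-1 yeast strain, carrying an alteration in DNA damage repair or cell cycle control, was exposed to compounds; growth inhibition was measured relative to vehicle-treated controls.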

[3] = NCI Yeast Anticancer Drug Screen. Data for the sgs1 mgt1 strain (AID 161);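 note: 0% = growth of cultures given vehicle only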; conditions: S. cerevisiae sgs1 mgt1 strain, at 50.0 µM, hits give high values
In short: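 Yeast cells carrying a defined DNA-repair defect were exposed to test compounds. Growth inhibition was measured relative to vehicle-treated controls.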

[4] = NCI Yeast Anticancer Drug Screen. Data for the cln2 rad14 strain (AID 165);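 note: 0% = growth equal to vehicle treated cultures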; conditions: S. cerevisiae cln2 rad14 strain, at 50.0 µM, hits give high values
In short: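 Yeast carrying cln2 and rad14 alterations (cell cycle control and DNA damage repair) were exposed to compounds. Growth inhibition was measured against vehicle-treated controls.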

[5] = NCI Yeast Anticancer Drug Screen. Data for the bub3 strain (AID 167); conditions: S. cerevisiae bub3 mutant strain, at 50.0 µM, hits give high values
In short: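 Growth of a checkpoint-deficient yeast mutant is measured after compound exposure. Values represent inhibition relative to vehicle.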

[6] = NCI Yeast Anticancer Drug Screen. Data for the mlh1 rad18 strain (AID 175); conditions: S. cerevisiae mlh1 rad18 strain growth inhibition; at 50.0 µM; hits give high values
In short: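 Growth inhibition of the yeast strain was measured after compound exposure and expressed relative to vehicle-treated controls. The strain carries defined defects in DNA damage repair.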

Compound | growth inhibition [1] | growth inhibition [2] | growth inhibition [3] | growth inhibition [4] | growth inhibition [5] | growth inhibition [6]
C=CCOc1cc2c(cc1C(C)c1ccc(OCC)cc1)OCO2 (stereo unspecified) | 51.6% | 14.8% | -14.6% | -19.4% | -10.8% | -32.3%
Cc1c(O)c2ccccc2n(C)c1=O | -9.45% | -12.4% | -15.7% | -6.1% | 3.85% | -6.8%
CCCCCCCCCCCC(=O)N(C)CCS(=O)(=O)O | 6.2% | -28.8% | 4.55% | 13.1% | -20.6% | 8.45%
O=C(N/N=C\c1ccc(Cl)c(Cl)c1)c1ccncc1 | -6.65% | -1% | -3.05% | 5.4% | -1.75% | -5.7%
CC1(C)C(CBr)=[N+]([O-])C(C)(C)N1O | 4.8% | -0.6% | -15.2% | 13.6% | -12.9% | 21.6%
O=C1c2ccccc2C(=O)N1CNc1ccccc1Cl | 27.8% | 8.95% | 23.2% | 18.2% | 18.2% | 17.3%
CCCCCCCCCCCCCCCC[N+](C)(C)CCNC(C)=O | 99.2% (active) | 99.6% (active) | 99.7% (active) | 98.7% (active) | 99.2% (active) | 99.5% (active)
COc1ccc(-n2c(=O)c(N=Nc3ccc(Cl)cc3)c(O)n(-c3ccc(I)cc3)c2=S)cc1 | 49.8% | 5.45% | 33.4% | -3.7% | 0.8% | 22.4%
Cc1cc2c(c(C(=O)NCC(=O)O)c1)Oc1c(cc(C)cc1C(=O)NCC(=O)O)S2 | -17% | 20.1% | -4.95% | 14.8% | -29.9% | 20.9%
N#CCCN(Cc1ccccc1)C(=S)Nc1cccc(C(F)(F)F)c1 | 75.8% (active) | 53% | 85.2% (active) | 81.5% (active) | 70.1% (active) | 78% (active)
CC1CCC23C1CC(CC(=O)C2(C)O)C3(C)C (stereo unspecified) | 4.75% | 6% | 5.2% | -49.4% | -21.1% | 5.05%
O=C(O)c1ccc(-c2nn[nH]n2)cc1 | -0.85% | -10.1% | -4% | -11.8% | -18.9% | -15.2%
O=S(=O)(C(c1ccccc1)C(O)(c1ccccc1)c1ccccc1)N1CCCC1 (stereo unspecified) | 29.6% | -0.45% | 27.4% | -21.8% | 1.25% | 22.6%
c1ccc(N=C(Nc2ccccc2)N2CCCCC2)cc1 | -20% | -50.4% | -7.9% | 9.85% | 9.35% | -21.6%
CCC(C)N1C(=O)c2ccccc2C1=O (stereo unspecified) | 33% | -13.6% | 17.1% | -13.6% | 11.3% | 27.1%
CCOC(=O)C1CC1Cc1ccccc1 (stereo unspecified) | -18.1% | -9.95% | -2.2% | -7.2% | 6.05% | -2.95%
COc1ccc2c(cnc3c4cc(OC)c(OC)cc4ccc23)c1 | 15.2% | -0.85% | 4.05% | -4.9% | 24.9% | 3.6%
Clc1cccc2nsnc12 | 12.9% | -12.1% | -3.15% | -49% | 5.15% | 6.1%
Cc1ccc(Cl)cc1NC(=O)C(C)Oc1ccccc1 (stereo unspecified) | 4.45% | -1.85% | -2% | -4.75% | 30.1% | 13.9%
O=c1[nH]cnc2nn(C3OC(CO)C(O)C3O)cc12 (stereo unspecified) | -20.4% | 12.9% | -6.85% | -5.65% | 9.25% | -18.9%
OC(CN1CCCCC1)c1ccncc1 (stereo unspecified) | 0.5% | -24.8% | -8.4% | -0.9% | 1% | 1.4%

Compound | growth inhibition [1] | growth inhibition [2] | growth inhibition [3] | growth inhibition [4] | growth inhibition [5] | growth inhibition [6]
CC(C)(C)c1cc(/C=N/NC(=S)Nc2ccccc2)cc(C(C)(C)C)c1O | 25.9% | 8.35% | 41% | -26.3% | -7.15% | 41.5%
CS(=O)(=O)CC1=NC(=N)N=C1CS(C)(=O)=O | 6.05% | -14.9% | -8.95% | -4.85% | -29.8% | 2.1%
O=c1c2[nH]cnc2ncn1Cc1ccccc1 | 0.95% | 1.35% | 0.3% | -32.5% | -20.6% | -6.25%
CCCCCC1=CC(=O)C=C(OC)C12C(=O)Oc1cc(O)c(C(=O)O)c(CCCCC)c12 (stereo unspecified) | 32.4% | 37% | 28.2% | 48.4% | 18.6% | 33.8%
CC1C=C(OC(=O)c2ccccc2)C(=O)C(n2cc(F)c(=O)n(C(=O)c3ccccc3)c2=O)O1 (stereo unspecified) | 43.2% | 47.3% | 68.7% | 0.1% | -1.25% | 15.6%
COc1ccc(OC)c(/C=C/C2=C(C)C(=O)CC(c3cc(OC)ccc3OC)C2C)c1 (stereo unspecified) | 4.3% | 12.3% | 28.3% | 8.75% | 2.35% | 4.3%
Cc1cc(N2CCOCC2)nc2ccc(Cc3ccc4nc(N5CCOCC5)cc(C)c4c3)cc12 | 13.5% | -10.2% | -32.2% | -24.2% | -4.65% | -4.4%
Clc1cnnc(Cl)c1N/N=C/c1ccco1 | 11.6% | -0.05% | 13% | -43.2% | -6.7% | -7.55%
COc1cc2c3c(c1)-c1c(ccc(OC)c1Oc1nnnn1-c1ccccc1)CC3N(C)CC2 (stereo unspecified) | 30.4% | 26.2% | 28.9% | 52.4% | 27.8% | 80.5% (active)
O=C(c1ccccc1)C1CCCCC1 | 1.05% | -3.65% | -6.25% | 6.45% | 4.4% | -3.7%
COC(=O)[C@@H]1[C@H](O)CC[C@H]2[C@@]1(C)CC[C@@H](C)[C@]2(COC(C)=O)CC(=O)c1ccoc1 | -27.1% | -32.2% | -37% | -27.1% | -47.9% | -45.8%
C=C1C(OC(=O)/C=C/c2ccccc2)CC(OC(C)=O)C2(C)C1CC1CC(OC(C)=O)C(C)=C(C(OC(C)=O)C2OC(C)=O)C1(C)C (stereo unspecified) | 38.5% | 6.35% | 14.1% | 21.4% | 25.4% | 24.5%
c1ccc(B2Nc3ccccc3O2)cc1 | 18.1% | 7.05% | 5.3% | 18.4% | 43% | 39.5%
OC1(C2(O)CCCCC2)CCCCC1 | -38.2% | 13.4% | 22.1% | -32.5% | -11.8% | 3.75%
C=Cn1c([N+](=O)[O-])cnc1/C=C/c1ccc(C(=O)OCCN2CCOCC2)cc1 | 68.8% | 16.4% | 78.3% (active) | 34.9% | -10.2% | 53%
CC(=O)CC(=O)C(C)C.[Cu+2] | -7.6% | -15.9% | -17.1% | -17.9% | -21.5% | -17.4%
CCC(O)(c1ccc(O)cc1)C(O)(CC)c1ccc(O)cc1 (stereo unspecified) | 1.4% | -12.8% | -0.2% | 5.55% | 17.4% | -14.4%
O=C(N/N=C/c1cc(-c2ccccc2Cl)c(-c2ccccc2Cl)o1)c1ccncc1 | 14.5% | 23.6% | 38.4% | 28% | 26.7% | 28.3%
CCOc1ccc2c(c1)nc1ccccc1[n+]2C | 21.6% | 15.4% | 22% | 25.5% | 52.4% | 39.9%
C/C(=N\NS(=O)(=O)c1ccc(C)cc1)c1ccc[n+]([O-])n1 | 4.9% | -2.4% | 5.8% | 7.4% | 6.2% | -0.55%
